Among the data in PubChem BioAssay (Tox21) are Potency values, retold here.

Experiment [1] can be described thus: Nuclear factor erythroid 2-related factor 2/antioxidant responsive element (Nrf2/ARE) small molecule agonists: qHTS cell viability counter screen in human keratinocytes (AID 1919968; active = well fitted curve in the direction sought with a large enough effect in the repeat runs; an effect the other way counts as inactive or inconclusive; also: nearly all actives have a fitted effect of over 55% in size). Summed up:
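Cytotoxicity was multiplexed with the Nrf2/ARE luciferase assay in the same wells. Stably transfected HaCaT keratinocytes were treated with test compounds for 23 h at 37 C. Cell viability was then measured by CellTiter-Fluor fluorescence.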
A general note: In qHTS, concentration-response curves come from the screen itself.

The nature of experiment [2]: Nuclear factor erythroid 2-related factor 2/antioxidant responsive element (Nrf2/ARE) small molecule agonists: luciferase reporter gene qHTS assay in human keratinocytes (AID 1919969). Also: nearly all actives have a fitted effect of over 35% in size. Also: potency is read from the fitted curve at half-maximal effect. For orientation: Reporter assays use an easily measured gene product as a stand-in for the process of interest.
Experiment [3] deals with Gonadotropin-releasing hormone receptor (Homo sapiens) (UniProt P30968). The experiment can be described thus: Human gonadotropin-releasing hormone receptor (GnRHR) small molecule agonists, calcium flux assay in GnRHR-HEK293 cells (AID 1920063). Also: nearly all actives have a fitted effect of over 35% in size. Summed up: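 Agonist activity was measured as intracellular calcium flux in HEK293 cells engineered to stably express human GnRHR. After dye loading for 1 hour at 37 C, compounds in DMSO were added and fluorescence was followed for 3 minutes.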
Sequence of Gonadotropin-releasing hormone receptor (Homo sapiens) (P30968 whole entry, looked up): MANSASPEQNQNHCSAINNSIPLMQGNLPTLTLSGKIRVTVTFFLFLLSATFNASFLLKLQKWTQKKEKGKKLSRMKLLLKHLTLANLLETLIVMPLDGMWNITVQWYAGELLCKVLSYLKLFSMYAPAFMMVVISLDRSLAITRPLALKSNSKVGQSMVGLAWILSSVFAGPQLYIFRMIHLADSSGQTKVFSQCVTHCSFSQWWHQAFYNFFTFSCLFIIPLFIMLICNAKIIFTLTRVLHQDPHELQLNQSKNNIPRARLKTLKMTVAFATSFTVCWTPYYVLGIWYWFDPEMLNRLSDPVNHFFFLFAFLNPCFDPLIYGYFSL
In general terms: Calcium flux is commonly read through the fluorescence of an indicator in the cells.

Experiment [4] has as its target KiSS-1 receptor (Homo sapiens) (UniProt Q969F8). The experiment can be described thus: Human kisspeptin (KISS1R) small molecule agonists, calcium flux assay in KISS1R-HEK293 cells (AID 1920064; active = well fitted curve in the direction sought with a large enough effect in the repeat runs; an effect the other way counts as inactive or inconclusive). The method in brief:
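Agonist activity is monitored as intracellular calcium rise in engineered HEK293 cells carrying human KISS1R. Cells are dye-loaded for 1 h at 37 C before compound addition, and fluorescence is recorded for 3 min.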

Experiment [5] in a line: G protein-coupled receptor (GPCR) small molecule agonists, calcium flux assay: HEK293 wild type cell line counter screen (AID 1920065). Summed up:
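Seed cells, incubate 18 h (37 C, 5% CO2); add calcium dye, 1 h at 37 C; pin-transfer compounds, ATP control or DMSO; read fluorescence 480/540 nm each second for 3 min.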

Experiment [6] can be described thus: p53 small molecule agonists, cell-based qHTS assay with human liver microsomes (AID 1963577).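 Also: p53 response element beta-lactamase reporter cells with liver microsomes plus NADPH.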 The method in brief: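 16 h, 37 C exposure of p53RE-bla cells to compounds with human liver microsomes and NADPH (0.5 mg/mL final each); detection via LiveBLAzer mixture, 2 h dark at room temperature.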
A short description of experiment [7]: p53 small molecule agonists, cell-based qHTS assay with rat liver microsomes (AID 1963578). The method in brief: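 With rat liver microsomes and NADPH present (0.5 mg/mL final each), p53RE-bla cells are treated with compound for 16 h at 37 C. LiveBLAzer detection mixture is then applied for 2 h at room temperature in the dark.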
Experiment [8] can be described thus: p53 small molecule agonists, cell-based qHTS assay with human liver microsomes: qHTS cell viability counter screen (AID 1963579). Also: nearly all actives have a fitted effect of over 45% in size. Also: potency is read from the fitted curve at half-maximal effect. Summed up:
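In this multiplexed counter screen, the reporter plates were subsequently treated with CellTiter-Glo so that cell viability, reflected by luminescence, could be recorded for p53RE-bla cells dosed 16 h with compounds under microsomal activation (HLM and NADPH).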

Experiment [9] is described as follows: p53 small molecule agonists, cell-based qHTS assay: qHTS cell viability counter screen (AID 1963581). Also: nearly all actives have a fitted effect of over 45% in size. Summed up: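 Viability was counter-screened in parallel with the p53 agonist reporter by measuring intracellular ATP luminescence in the same HCT-116 p53RE-bla wells after 16 h compound treatment at 37 C.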
A short description of experiment [10]: p53 small molecule agonists, cell-based qHTS assay (AID 1963582; active = well fitted activation curve with a large enough effect in the signal ratio in the repeat runs, not every such curve was filed as active; the % refers to the signal ratio). Summed up:
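Cells carrying a p53-responsive bla reporter are treated with test compounds for 16 h at 37 C; beta-lactamase activity is then detected with LiveBLAzer B/G FRET substrate after 2 h at room temperature.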

Experiment [11] addresses 5-hydroxytryptamine receptor 2A (Homo sapiens) (UniProt P28223). The experiment can be described thus: 5-hydroxytryptamine receptor 2A (HTR2A) small molecule antagonists, cell-based qHTS assay (AID 1963586). Also: nearly all actives have a fitted effect of over 45% in size. The method in brief:
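CHO cells stably expressing human HTR2A were plated for 18 h at 37 C, then loaded with calcium dye for 1 h. Compounds were preincubated 5 min at room temperature before DOI (4 nM solution) was added. Kinetic fluorescence was read for 3 min.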

Experiment [12] has the same target. The experiment can be described thus: 5-hydroxytryptamine receptor 2A (HTR2A) small molecule agonists, cell-based qHTS assay (AID 1963587). Also: nearly all actives have a fitted effect of over 30% in size. Summed up:
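HTR2A-CHO cells, plated 18 h at 37 C/5% CO2, dye-loaded 1 h at 37 C; compounds in DMSO added by pin tool (agonist mode). Intracellular calcium flux read as kinetic fluorescence on FDSS over 2 min at 1 s intervals.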

The target of experiment [13] is Muscarinic acetylcholine receptor M1 (Homo sapiens) (UniProt P11229). The experiment can be described thus: Cholinergic receptor muscarinic 1 (CHRM1) small molecule antagonists, cell-based qHTS assay (AID 1963588). Also: nearly all actives have a fitted effect of over 40% in size. The method in brief: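 Compounds were tested at 15 concentrations in three independent runs. Dye-loaded CHRM1-CHO cells were exposed 5 min at room temperature before stimulation by acetylcholine added at 50nM. Intracellular calcium was read kinetically on FDSS for 3 min.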
Sequence of Muscarinic acetylcholine receptor M1 (Homo sapiens) (P11229 whole entry, looked up): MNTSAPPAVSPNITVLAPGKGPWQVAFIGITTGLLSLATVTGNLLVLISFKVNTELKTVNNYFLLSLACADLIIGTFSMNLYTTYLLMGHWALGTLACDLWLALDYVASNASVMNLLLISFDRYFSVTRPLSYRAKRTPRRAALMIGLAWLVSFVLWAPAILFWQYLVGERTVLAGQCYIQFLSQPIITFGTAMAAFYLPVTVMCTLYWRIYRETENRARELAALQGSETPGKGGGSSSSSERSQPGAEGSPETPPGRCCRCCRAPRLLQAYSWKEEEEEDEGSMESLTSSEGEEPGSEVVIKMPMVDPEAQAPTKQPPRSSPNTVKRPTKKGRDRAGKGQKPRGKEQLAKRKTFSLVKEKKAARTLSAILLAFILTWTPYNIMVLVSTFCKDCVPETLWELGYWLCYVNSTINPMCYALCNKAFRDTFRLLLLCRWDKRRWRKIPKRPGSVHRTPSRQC

For experiment [14] the target is unchanged. The experiment can be described thus: Cholinergic receptor muscarinic 1 (CHRM1) small molecule agonists, cell-based qHTS assay (AID 1963589). Also: nearly all actives have a fitted effect of over 35% in size. Summed up: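 Cells were plated and incubated 18 h at 37 C/5% CO2, loaded with calcium dye for 1 h at 37 C, then treated with compounds in DMSO. Fluorescence was recorded kinetically at 1 sec intervals.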
The nature of experiment [15]: cAMP Responsive Elements (CRE) small molecule agonists, cell-based qHTS assay (AID 1963590). The method in brief:
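Cells carrying a CRE-driven beta-lactamase reporter (HEK 293T) are seeded, incubated overnight (18 h), and treated with test compounds for 3 h at 37 C; reporter activity is then detected with a FRET substrate after 2 h at room temperature.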

Experiment [16] can be described thus: cAMP Responsive Elements (CRE) small molecule antagonists, cell-based qHTS assay (AID 1963591; active = well fitted inhibition curve with a large enough effect in the signal ratio in the repeat runs, not every such curve was filed as active; the % refers to the signal ratio). Summed up:
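Cells (CRE-bla HEK 293T, DMEM with 10% dialyzed FBS and 25 mM HEPES) are seeded and incubated 18 h. Compounds are added with NKH477 agonist at 0.25 uM final for 3 h, then FRET substrate for 2 h.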

Experiment [17] deals with Beta-2 adrenergic receptor (Homo sapiens) (UniProt P07550). The experiment can be described thus: Adrenergic beta2 receptor (ADRB2) small molecule antagonists, cell-based qHTS assay (AID 1963592). Also: series mostly up to about 92 µM; nearly all actives have a fitted effect of over 50% in size. The method in brief: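 Assay format: CHO-ADRB2 cells, 18-20hr seeding at 37C/5% CO2, then compound plus 1nM isoproterenol agonist mix for 0.5hr RT. Homogeneous time-resolved fluorescence cAMP detection after 1hr, expressed as 665/615 nm ratio.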
Sequence of Beta-2 adrenergic receptor (Homo sapiens) (P07550 whole entry, looked up): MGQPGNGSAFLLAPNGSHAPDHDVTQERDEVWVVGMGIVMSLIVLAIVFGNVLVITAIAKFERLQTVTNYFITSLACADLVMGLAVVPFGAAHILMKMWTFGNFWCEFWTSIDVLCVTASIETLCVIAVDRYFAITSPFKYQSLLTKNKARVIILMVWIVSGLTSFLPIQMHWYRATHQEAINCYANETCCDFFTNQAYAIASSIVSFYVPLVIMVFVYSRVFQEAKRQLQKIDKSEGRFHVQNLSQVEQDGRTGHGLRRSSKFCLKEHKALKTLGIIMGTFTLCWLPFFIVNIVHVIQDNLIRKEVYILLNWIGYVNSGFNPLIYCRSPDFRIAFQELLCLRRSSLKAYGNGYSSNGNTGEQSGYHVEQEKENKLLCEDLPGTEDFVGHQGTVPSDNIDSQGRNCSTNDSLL

Experiment [18] concerns the target D(2) dopamine receptor (Homo sapiens) (UniProt P14416). The experiment can be described thus: Dopamine D2 receptor (DRD2) small molecule agonists, cell-based qHTS assay (AID 1963594). Also: nearly all actives have a fitted effect of over 35% in size. The method in brief: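 HEK293 cells stably expressing DRD2 were cultured 24 h at 37 C, then given Ro20-1724 (0.1 mM final) and compounds for 10 min at room temperature. NKH477 (200nM) was then added for 30 min. cAMP was read by HTRF.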

The target is the same in experiment [19]. The experiment can be described thus: Dopamine D2 receptor (DRD2) small molecule antagonists, cell-based qHTS assay (AID 1963595; active = well fitted inhibition curve with a large enough effect in the signal ratio in the repeat runs, with a control signal flat; the % refers to the signal ratio). The method in brief:
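Cells were plated and grown for 24 h at 37 °C. Ro20-1724 (0.1 mM final) went in first, then compound for 10 min. NKH477 (200 nM) with quinpirole (12 nM) followed for 30 min at RT, then HTRF detection reagents for 1 h.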

A short description of experiment [20]: p53 small molecule agonists, cell-based qHTS assay with rat liver microsomes: qHTS cell viability counter screen (AID 1963580). Also: nearly all actives have a fitted effect of over 45% in size. Summed up:
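Luminescent ATP readout (CellTiter-Glo, 30 min at room temperature) reports viability of p53RE-bla HCT-116 cells after 16 h at 37 C with test compounds under metabolic activation by rat liver microsomes and NADPH at 0.5 mg/mL final each.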

Values without a mark were called inactive. Records with an inconclusive call do not appear. Calls of active or inactive are those of the source. Unless noted, calls follow the shape of the full dose curve.

Sequence of KiSS-1 receptor (Homo sapiens) (Q969F8 whole entry, looked up): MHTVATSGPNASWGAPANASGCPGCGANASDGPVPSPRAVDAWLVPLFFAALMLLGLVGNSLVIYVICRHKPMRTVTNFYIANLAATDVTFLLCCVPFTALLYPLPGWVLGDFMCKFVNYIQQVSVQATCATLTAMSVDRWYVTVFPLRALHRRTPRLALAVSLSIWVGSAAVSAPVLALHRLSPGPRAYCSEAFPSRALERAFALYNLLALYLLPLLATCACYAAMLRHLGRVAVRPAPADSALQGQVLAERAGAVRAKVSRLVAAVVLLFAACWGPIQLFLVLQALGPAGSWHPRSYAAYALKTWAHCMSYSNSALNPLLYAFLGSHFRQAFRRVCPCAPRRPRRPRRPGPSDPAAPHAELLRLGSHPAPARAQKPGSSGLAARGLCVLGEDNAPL
Sequence of D(2) dopamine receptor (Homo sapiens) (P14416 whole entry, looked up): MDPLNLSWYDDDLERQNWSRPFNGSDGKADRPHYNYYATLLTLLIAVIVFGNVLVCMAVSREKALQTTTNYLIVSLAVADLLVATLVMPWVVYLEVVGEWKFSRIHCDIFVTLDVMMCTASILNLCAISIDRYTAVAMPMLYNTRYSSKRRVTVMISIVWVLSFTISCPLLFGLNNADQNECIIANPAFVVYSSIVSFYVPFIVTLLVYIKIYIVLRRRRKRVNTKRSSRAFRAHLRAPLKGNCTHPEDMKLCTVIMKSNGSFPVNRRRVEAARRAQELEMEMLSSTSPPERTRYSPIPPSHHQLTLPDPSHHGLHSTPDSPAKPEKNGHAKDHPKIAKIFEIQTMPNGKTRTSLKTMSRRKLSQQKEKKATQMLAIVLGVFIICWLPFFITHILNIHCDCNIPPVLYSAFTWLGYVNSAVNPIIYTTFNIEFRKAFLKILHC
Sequence of 5-hydroxytryptamine receptor 2A (Homo sapiens) (P28223 whole entry, looked up): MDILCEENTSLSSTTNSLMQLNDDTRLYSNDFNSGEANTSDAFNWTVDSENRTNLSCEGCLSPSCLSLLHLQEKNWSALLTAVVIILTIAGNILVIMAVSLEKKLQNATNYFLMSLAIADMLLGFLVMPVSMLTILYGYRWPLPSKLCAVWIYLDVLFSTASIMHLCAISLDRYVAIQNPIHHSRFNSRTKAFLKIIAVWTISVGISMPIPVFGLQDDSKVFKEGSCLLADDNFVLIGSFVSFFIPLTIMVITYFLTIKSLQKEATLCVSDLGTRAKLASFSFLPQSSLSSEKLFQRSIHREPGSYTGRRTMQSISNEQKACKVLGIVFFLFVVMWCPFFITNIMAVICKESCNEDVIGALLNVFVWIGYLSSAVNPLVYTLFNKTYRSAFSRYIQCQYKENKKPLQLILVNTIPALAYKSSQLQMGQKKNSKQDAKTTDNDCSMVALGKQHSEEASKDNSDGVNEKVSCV

Regarding `CSCCCN=C=S`, the Potency result in [1], in [3], in [4], in experiment [5], in [6] and in experiment [7] was “inactive” throughout. Moreover, the Potency result in [8], in experiment [9], in experiment [10], in [11], in experiment [12] and in experiment [13] was “inactive” throughout. In addition, the Potency entry in experiment [14], in [15], in experiment [16], in experiment [17], in [18] and in [19] was “inactive” in each case. In experiment [2], the Potency is 61.1 µM (active).

`COC(=O)C(C)Oc1ccc(Oc2ccc(Cl)cc2Cl)cc1` (centres undefined): the Potency entry in experiment [1], in experiment [2], in [3], in experiment [4], in [5] and in experiment [6] was “inactive” throughout. The Potency result in experiment [7], in [8], in experiment [20], in experiment [9], in [12] and in [14] was “inactive” throughout. In addition, the Potency result in experiment [15], in [16], in experiment [17], in experiment [18] and in experiment [19] was “inactive” throughout.

In the case of `C(COCC1CO1)OCC1CO1` (centres undefined), the Potency entry in experiment [1], in [3], in experiment [4], in experiment [5], in experiment [6] and in [7] was “inactive” in each case. Also, the Potency result in [9], in experiment [10], in experiment [11], in experiment [12], in experiment [13] and in [14] was “inactive” in each case. Moreover, the Potency result in experiment [15], in experiment [16], in [18] and in experiment [19] was “inactive” in each case. Further, the Potency is 68.6 µM (active) in experiment [2] and 32.4 µM (active) in experiment [8].

On to `CC(O)(CS(=O)(=O)c1ccc(F)cc1)C(=O)Nc1ccc(C#N)c(C(F)(F)F)c1` (centres undefined), for which the Potency result in experiment [1], in experiment [2], in [3], in experiment [4], in [5] and in experiment [6] was “inactive” each time. For the same molecule, the Potency entry in experiment [7], in experiment [8], in [20], in experiment [9], in [16] and in experiment [18] was “inactive” in each case.

For `Oc1cccc(-c2ccccc2)c1`, the Potency entry in [1], in [2], in [3], in [4], in experiment [5] and in experiment [6] was “inactive” each time. The Potency entry in experiment [7], in experiment [8], in [9], in [10], in [11] and in experiment [12] was “inactive” each time. In addition, the Potency entry in experiment [13], in [15], in experiment [16], in experiment [18] and in [19] was “inactive” each time.

As for `CC(C)CCCCCCCOC(=O)c1ccccc1C(=O)OCCCCCCCC(C)C`, the Potency result in [1], in [2], in experiment [3], in experiment [4], in [5] and in experiment [6] was “inactive” throughout. The Potency entry in experiment [7], in [8], in [20], in [10], in experiment [11] and in [12] was “inactive” in each case. Moreover, the Potency result in experiment [13], in [14], in experiment [15], in experiment [16], in [17] and in experiment [18] was “inactive” each time. Moreover, the Potency result in experiment [19] was “inactive”.

Take `O=C1C(=O)c2cccc3cccc1c23`: the Potency result in experiment [1], in experiment [3], in [4], in experiment [5], in experiment [6] and in [7] was “inactive” in each case. The Potency entry in experiment [8], in [20], in experiment [12], in experiment [13], in [16] and in experiment [17] was “inactive” each time. The Potency entry in experiment [18] and in experiment [19] was “inactive” in each case. Besides, the Potency in experiment [2] was 27.3 µM (active).

For the molecule `CCC[N+](CCC)(CCC)CCC`, the Potency entry in [1], in [2], in [3], in experiment [4], in experiment [5] and in [6] was “inactive” in each case. For the same molecule, the Potency result in experiment [7], in experiment [8], in [9], in experiment [10], in experiment [11] and in [12] was “inactive” throughout. The Potency entry in [13], in [14], in [15], in experiment [16], in experiment [17] and in experiment [18] was “inactive” in each case. In addition, the Potency entry in [19] is “inactive”.

For `O=C1CN2CCOC2(c2ccccc2Cl)c2cc(Cl)ccc2N1` (centres undefined), the Potency result in experiment [1], in experiment [2], in [3], in experiment [4], in experiment [5] and in experiment [6] was “inactive” each time. For the same molecule, the Potency result in [7], in experiment [8], in [20], in experiment [11], in [12] and in experiment [13] was “inactive” each time. For the same molecule, the Potency result in experiment [14], in experiment [15], in [16], in [17], in experiment [18] and in experiment [19] was “inactive” each time.
